Records with an inconclusive call do not appear. Values without a mark were called inactive. Calls of active or inactive are those of the source. Calls follow the shape of the dose curve; as a rule, active = well fitted cell-killing curve with a large enough effect; inconclusive = small, poorly fitted or top-dose-only effect, or effect the other way; inactive = no such curve, though single readings can be large or run the other way.
Potency is read from the fitted curve at half-maximal effect.

The first assay in a line: Quantitative High-Throughput drug screen in 47 multiple myeloma cell lines against the NCATS MIPE library collection: ARP1_JJKsccF8 cell viability assay (AID 1918928; also: nearly all actives have a fitted effect of over 40% in size). The note with it: ARP1 myeloma cells viability, CellTiter-Glo ATP, 48 h; series mostly up to 45.8 µM; viability: at the top concentration. An outline of the steps: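 ATP readout (CellTiter-Glo), 48 h drug incubation, 37 °C/5% CO2, 500 cells per well; normalisation to DMSO (100%) and media-only (0%) controls.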
One may read the viability as a read-out of living cells in per cent, often relative to untreated cells. For `C#CC1(O)CCC2C3CCC4=CC(=O)CCC4(C)C3CCC21C` (stereo not drawn), the “viability” value was 108%.
Still for that read-out and setting: the figure for `CC(C)(O)C(=O)Nc1ccc([N+](=O)[O-])c(C(F)(F)F)c1` is 80.2%.
The same measure, in the same setting: the figure for `C1=C2CCCN[C@H]2[C@@H]2C[C@H]1[C@@H]1CCCCN1C2` is 113%.
Take `CC(C)[C@]12O[C@@H]1[C@@H]1O[C@]13[C@]1(O[C@H]1C[C@@H]1C4=C(CC[C@@]13C)C(=O)OC4)[C@H]2O`: the “viability” value was 2.57%.
For `N=c1c2c(-c3ccccc3)c(-c3ccccc3)n(Cc3ccccc3)c2ncn1C1CCC(O)CC1` (stereo not drawn), the Potency is 14.8 µM (active).
Still for that read-out and setting: the figure for `CC(N[C@H]1C[C@H]1c1ccccc1)c1ccc2c(c1)OCCO2` (stereo partly drawn) is 8.33 µM (active).
Regarding `O=c1[nH]c2ccccc2n1C1CCN(Cc2ccc(-c3[nH]c4cc5ncnc5cc4nc3-c3ccccc3)cc2)CC1`, the Potency is 14.8 µM (active).
Take `CO[C@H]1CCC(O[C@H]2C[C@H]([C@]3(C)CC[C@]4(C[C@H](O)[C@@H](C)[C@@H]([C@@H](C)C=C(C)C(=O)[C@H](C)C[C@H](C)C(=O)O)O4)O3)O[C@]3(O[C@@H]([C@H]4O[C@@](O)(CO)[C@H](C)C[C@H]4C)C[C@H]3C)[C@H]2C)O[C@H]1C` (stereo partly drawn): the Potency is 1.18 µM (active).
As for `C[C@](O)(COc1ccc(C#N)cc1)C(=O)Nc1ccc(C#N)c(C(F)(F)F)c1`, the “viability” value was 82.2%.
Take `COc1ccc2c(c1)[C@]13CCCCC1C(C2)N(C)CC3` (stereo partly drawn): the “viability” value is 108%.
Turning to `COCC1(CO)C(=O)C2CCN1CC2` (stereo not drawn), the Potency is 1.48 µM (active).
As to `C[C@H]1CCCC=CC2C[C@H](O)C[C@@H]2[C@H](O)C=CC(=O)O1` (stereo partly drawn), the “viability” value is 6.3%.
As for `c1ccc2c(CN3CCNCC3)cccc2c1`, the “viability” value is 89.2%.
For the compound `CCOC(=O)c1c(C(C#N)=CN)c2ccc(Cl)c(Cl)c2n1C`, the “viability” value was 97%.
With `COc1ccc(C(=O)c2c(C)n(CCN3CCOCC3)c3cc(I)ccc23)cc1`, the Potency is 23.5 µM (active).
As for `CCOC(=O)Nc1ccc(NCc2ccc(F)cc2)cc1N`, the “viability” value is 111%.
As for `CC=C(C)C(=O)O[C@H]1C(C)=C2[C@@H]3OC(=O)[C@@](C)(O)[C@@]3(O)[C@@H](OC(=O)CCC)C[C@](C)(OC(C)=O)[C@@H]2[C@@H]1OC(=O)CCCCCCC`, the Potency was 0.0296 µM (active).
Turning to `COC[C@H]1OC(=O)c2coc3c2[C@@]1(C)C1=C(C3=O)[C@@H]2CC[C@H](O)[C@@]2(C)C[C@@H]1OC(C)=O`, the Potency is 0.332 µM (active).
For `COc1cc2cc(c1Cl)N(C)C(=O)C[C@H](OC(=O)C(C)C)[C@]1(C)O[C@H]1[C@H](C)[C@@H]1C[C@@](O)(NC(=O)O1)[C@H](OC)C=CC=C(C)C2`, the “viability” value was 4.53%.
As for `CC[C@@H]1[C@@H](C)O[C@@](O)([C@@H](C)[C@H](O)[C@H](C)[C@H]2OC(=O)C=CC=C[C@@H](C)[C@@H]([C@@H](C)[C@@H](O)[C@H](C)[C@@]3(O)C[C@H](O[C@H]4C[C@H](O)[C@H](O)[C@H](C)O4)[C@H](CC)[C@@H](C)O3)OC(=O)C=CC=C[C@@H]2C)C[C@H]1O[C@H]1C[C@H](O)[C@H](O)[C@H](C)O1`, the Potency is 0.372 µM (active).
As for `CC(C)[C@H]1C(=O)N[C@H](CO)Cc2c[nH]c3cccc(c23)N1C`, the “viability” value is 104%.
With `C[C@@H]1CC[C@@]2(OC1)O[C@H]1C[C@H]3[C@@H]4CC=C5C[C@@H](O[C@@H]6O[C@H](CO)[C@@H](O[C@@H]7O[C@@H](C)[C@H](O)[C@@H](O)[C@@H]7O)[C@H](O)[C@@H]6O[C@@H]6O[C@@H](C)[C@H](O)[C@@H](O)[C@@H]6O)CC[C@]5(C)[C@@H]4CC[C@]3(C)[C@@H]1[C@H]2C`, the Potency was 3.32 µM (active).
In the case of `CC(C)(C)c1cc(C=C(C#N)C#N)cc(Br)c1O`, the Potency was 26.4 µM (active).

A short description of a further assay: Quantitative High-Throughput drug screen in 47 multiple myeloma cell lines against the NCATS MIPE library collection: ARD_JJKsccE7 cell viability assay (AID 1918929). The note with it: ARD myeloma cell line viability, CellTiter-Glo, 48 h; series mostly up to 45.8 µM; viability: at the top concentration. The method in brief:
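Viability readout: CellTiter-Glo luminescence following 5 min room-temperature incubation with reagent. Prior exposure: 48 h, 37C, humidified 5% CO2, 500 cells per well.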
(ATP-based viability assays read luminescence as a measure of living cells.)
Turning to `CC(C)(O)C(=O)Nc1ccc([N+](=O)[O-])c(C(F)(F)F)c1`, the Potency is 23.5 µM (active).
With `N=c1c2c(-c3ccccc3)c(-c3ccccc3)n(Cc3ccccc3)c2ncn1C1CCC(O)CC1` (stereo not drawn), the Potency was 8.33 µM (active).
In the case of `O=C(N[C@@H](COc1ccc2[nH]c(=O)[nH]c2c1)c1ccccc1)c1cccn(Cc2ccc(F)c(F)c2)c1=O`, the Potency is 18.7 µM (active).
On to `O=c1[nH]c2ccccc2n1C1CCN(Cc2ccc(-c3[nH]c4cc5ncnc5cc4nc3-c3ccccc3)cc2)CC1`, for which the Potency was 18.7 µM (active).
Turning to `COc1ccc2c(c1)[C@]13CCCCC1C(C2)N(C)CC3` (stereo partly drawn), the “viability” value was 86.9%.
Take `COCC1(CO)C(=O)C2CCN1CC2` (stereo not drawn): the Potency was 20.9 µM (active).
With `CC(=O)N(C)c1cccc(-c2ccnc3c(C(=O)c4cccs4)cnn23)c1`, the Potency is 20.9 µM (active).
On to `COc1ccc(C(=O)c2c(C)n(CCN3CCOCC3)c3cc(I)ccc23)cc1`, for which the Potency is 18.7 µM (active).
For the compound `COc1cc2cc(c1Cl)N(C)C(=O)C[C@H](OC(=O)C(C)C)[C@]1(C)O[C@H]1[C@H](C)[C@@H]1C[C@@](O)(NC(=O)O1)[C@H](OC)C=CC=C(C)C2`, the “viability” value was 14.3%.
Take `C[C@@H]1CC[C@@]2(OC1)O[C@H]1C[C@H]3[C@@H]4CC=C5C[C@@H](O[C@@H]6O[C@H](CO)[C@@H](O[C@@H]7O[C@@H](C)[C@H](O)[C@@H](O)[C@@H]7O)[C@H](O)[C@@H]6O[C@@H]6O[C@@H](C)[C@H](O)[C@@H](O)[C@@H]6O)CC[C@]5(C)[C@@H]4CC[C@]3(C)[C@@H]1[C@H]2C`: the Potency is 2.35 µM (active).
